What all share (assay): cross-link between two proteins; affinity purification or IP with mass spectrometry; cross-linking mass spectrometry
Assay [1] deals with Ribosomal RNA-processing protein 15 (UniProt Q06511).
Assay [2] concerns the target Ribosome biogenesis protein BRX1 (UniProt Q08235).
Assay [3] has as its target Ribosome biogenesis protein NSA1 (UniProt P53136).
Assay [4] deals with Ribosome biogenesis protein SSF1 (UniProt P38789).
Assay [5] deals with Ribosome production factor 1 (UniProt P38805).

Sequence of UniProt P53136 (P53136 whole entry): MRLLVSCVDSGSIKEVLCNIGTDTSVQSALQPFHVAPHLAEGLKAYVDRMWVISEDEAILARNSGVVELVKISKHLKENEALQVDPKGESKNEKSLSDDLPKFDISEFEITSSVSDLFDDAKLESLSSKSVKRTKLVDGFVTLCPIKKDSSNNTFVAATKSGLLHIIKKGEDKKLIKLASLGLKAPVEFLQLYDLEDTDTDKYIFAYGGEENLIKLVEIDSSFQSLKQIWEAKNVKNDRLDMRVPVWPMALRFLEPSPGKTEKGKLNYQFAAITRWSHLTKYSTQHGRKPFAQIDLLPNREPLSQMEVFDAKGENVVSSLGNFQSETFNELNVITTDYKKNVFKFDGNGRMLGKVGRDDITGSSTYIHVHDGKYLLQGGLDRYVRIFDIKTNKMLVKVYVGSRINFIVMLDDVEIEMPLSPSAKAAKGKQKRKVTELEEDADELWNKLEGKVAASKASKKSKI
Sequence of UniProt Q06511 (Q06511 whole entry): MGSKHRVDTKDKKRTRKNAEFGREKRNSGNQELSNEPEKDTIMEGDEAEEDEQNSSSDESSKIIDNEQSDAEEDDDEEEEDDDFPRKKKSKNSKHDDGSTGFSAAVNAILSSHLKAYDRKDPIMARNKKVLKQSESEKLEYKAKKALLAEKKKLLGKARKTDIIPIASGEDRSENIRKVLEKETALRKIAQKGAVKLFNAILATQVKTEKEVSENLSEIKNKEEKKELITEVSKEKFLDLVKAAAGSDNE
Sequence of Ribosome biogenesis protein SSF1, P38789 (P38789 whole entry): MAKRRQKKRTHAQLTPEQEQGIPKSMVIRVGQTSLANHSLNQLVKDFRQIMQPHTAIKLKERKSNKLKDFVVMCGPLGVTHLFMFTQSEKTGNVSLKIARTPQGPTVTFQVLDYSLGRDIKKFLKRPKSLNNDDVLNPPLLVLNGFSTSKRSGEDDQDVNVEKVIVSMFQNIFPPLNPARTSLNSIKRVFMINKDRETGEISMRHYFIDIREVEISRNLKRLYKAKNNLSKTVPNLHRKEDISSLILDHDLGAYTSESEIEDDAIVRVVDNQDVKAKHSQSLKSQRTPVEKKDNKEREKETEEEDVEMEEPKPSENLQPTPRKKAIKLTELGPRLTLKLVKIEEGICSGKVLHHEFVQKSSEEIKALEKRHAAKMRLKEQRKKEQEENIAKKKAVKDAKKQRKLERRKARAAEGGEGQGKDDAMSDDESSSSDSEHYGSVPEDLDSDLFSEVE
Sequence of UniProt Q08235 (Q08235 whole entry): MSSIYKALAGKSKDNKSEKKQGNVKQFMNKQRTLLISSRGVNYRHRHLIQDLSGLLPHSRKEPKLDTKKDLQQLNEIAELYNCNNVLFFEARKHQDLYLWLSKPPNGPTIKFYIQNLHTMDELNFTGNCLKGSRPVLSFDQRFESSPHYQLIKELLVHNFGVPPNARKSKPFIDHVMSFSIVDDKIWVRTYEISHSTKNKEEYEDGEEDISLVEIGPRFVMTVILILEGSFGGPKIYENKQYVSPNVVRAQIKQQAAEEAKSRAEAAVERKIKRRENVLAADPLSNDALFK
Sequence of Ribosome production factor 1, P38805 (P38805 whole entry): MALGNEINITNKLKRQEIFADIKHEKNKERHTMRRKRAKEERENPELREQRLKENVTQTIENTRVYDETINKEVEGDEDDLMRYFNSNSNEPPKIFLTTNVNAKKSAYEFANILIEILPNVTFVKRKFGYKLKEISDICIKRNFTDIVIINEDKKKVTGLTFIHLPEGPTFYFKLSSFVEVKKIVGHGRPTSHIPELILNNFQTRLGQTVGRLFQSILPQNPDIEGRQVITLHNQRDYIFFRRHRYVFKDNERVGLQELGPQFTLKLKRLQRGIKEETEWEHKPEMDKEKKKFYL

For “Ribosome biogenesis protein SSF1, P38789”, the “listed as a hit” value in assay [1] and in assay [2] was “yes” each time.

As to Ribosome production factor 1, P38805, the “listed as a hit” value in assay [3] is on record as “yes”.

For the substance “Large ribosomal subunit protein uL29A, P0CX84”, in assay [4], the “listed as a hit” value is listed as “yes”.

“Large ribosomal subunit protein uL22A, P05740”: the “listed as a hit” value in assay [5] is recorded as “yes”.

For the origin of these results see paper PMC6340896.
